From PubChem BioAssay (EPA / NIEHS)
Calls of active or inactive are those of the source. The calls were made as follows: active = hit-call score of the fitted dose curve at least 0.9, where 1 is the maximum; inactive = score below 0.9.

system: TTR (gene 7276); test: CCTE_GLTED_hTTR_0.5uM: CCTE's human Transthyretin (hTTR) Inhibition Assay, with 0.5uM TTR, Great Lakes Toxicology and Ecology Division (GLTED) Lab (AID 2284320)
Protocol: CCTE_GLTED_hTTR is a cell-free, single-readout assay designed to test the chemicals' ability to displace T4 from the human transthyretin (TTR) protein. TTR (at 0.125uM or 0.5uM) is incubated in presence of test chemical for 2 hours during which disrupting chemicals displace ANSA from the TTR protein. Results read fluorescence at 380 excitation and 475 emission.CCTE_GLTED_hTTR_0.5uM is the assay component measured from the CCTE_GLTED_hTTR assay. It is designed to make measurements of fluorescent polarization, using a form of binding reporter, as detected with Fluorescence signals by Fluorescence technology.Data from the assay component CCTE_GLTED_hTTR_0.5uM was analyzed at the assay endpoint CCTE_GLTED_hTTR_0.5uM in the positive analysis fitting direction relative to DMSO as the negative control and baseline of activity. Using a type of binding reporter, loss-of-signal activity can be used to understand a chemical's ability to displace T4 from transthyretin. To generalize the intended target to other relatable targets, this assay endpoint is annotated to the 'transporter' intended target family, where the subfamily is 'hormone carrier protein'.

Row | Structure (SMILES) | AC50 | outcome
1 | O=C(O)C(F)(F)C(F)(F)C(F)(F)C(F)(F)C(F)(F)C(F)(F)C(F)(F)C(F)(F)Cl | 0.252 µM (active) | 
2 | O=C(O)C(F)(F)C(F)(F)C(F)(F)C(F)(F)C(F)(F)C(F)(F)C(F)(F)C(F)(F)C(F)(F)C(F)(F)C(F)(F)C(F)(F)C(F)(F)F | 10.3 µM (active) | 
3 | O=C(Cl)C(F)(F)C(F)(F)C(F)(F)C(F)(F)C(F)(F)C(F)(F)C(F)(F)C(F)(F)F | 0.491 µM (active) | 
4 | O=C(O)C(F)(F)C(F)(F)C(F)F | 14.9 µM (active) | 
5 | N=C(N)C(F)(F)C(F)(F)C(F)(F)C(F)(F)C(F)(F)C(F)(F)C(F)(F)F | 4.85 µM (active) | 
6 | O=C(CC(=O)C(F)(F)C(F)(F)F)C(F)(F)F | 3 µM (active) | 
7 | O=C(O)C(F)(F)C(F)(F)C(F)(F)C(F)(F)C(F)(F)C(F)(F)C(F)(F)C(F)(F)C(F)(F)C(F)(F)C(F)(F)C(F)(F)F | 11.6 µM (active) | 
8 | FC(F)(I)C(F)(F)C(F)(F)C(F)(F)I | 3.74 µM (active) | 
9 | FC(F)(F)C(F)(F)C(F)(F)C(F)(F)C(F)(F)CCI | 18.6 µM (active) | 
10 | O=C(O)C(F)(F)C(F)(F)C(F)(F)C(F)(F)C(F)(F)C(F)(F)C(F)(F)C(F)(F)C(F)(F)C(F)F | 1.03 µM (active) | 
11 | OCC(F)(F)C(F)(F)C(F)(F)C(F)(F)C(F)(F)C(F)F | 33.2 µM (active) | 
12 | FC(F)(F)C(F)(F)C(F)(F)C(F)(F)CCI | 75 µM (active) | 
13 | O=C(O)C(F)(F)C(F)(F)C(F)(F)F | 31.9 µM (active) | 
14 | CC(C)(C)C(=O)CC(=O)C(F)(F)C(F)(F)C(F)(F)F |  | inactive
15 | C=CC(=O)OCC(F)(F)C(F)(F)C(F)(F)C(F)(F)COC(=O)C=C | 0.886 µM (active) | 
16 | O=C(O)C(F)(F)C(F)(F)C(F)(F)C(F)(F)F | 10.2 µM (active) | 
17 | COC(=O)CCC(F)(F)C(F)(F)C(F)(F)C(F)(F)F | 53.4 µM (active) | 
18 | O=S(=O)(O)C(F)(F)C(F)(F)C(F)(F)C(F)(F)C(F)(F)C(F)(F)C(F)(F)F | 0.0773 µM (active) | 
19 | O=C(O)C(F)(F)C(F)(F)OC(F)(F)F | 31.7 µM (active) | 
20 | OCC(F)(F)C(F)(F)C(F)(F)C(F)(F)C(F)(F)C(F)(F)F | 36.8 µM (active) | 
